In PubChem BioAssay (NCI):
This is part of a sample that, as a whole, favours compounds with a hit. Of some 79,000 tested, about 15% had one in any assay. No stated cut-off is given here; in the data, active means growth inhibition above about 70%; inactive means the rest.

Experiments:
[1] = NCI Yeast Anticancer Drug Screen. Data for the rad50 strain (AID 155);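 further: 0% = growth of vehicle-only cultures of the same strain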; conditions: S. cerevisiae rad50 strain growth inhibition; at 50.0 µM; active compounds read high
Summary of the method: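 Vehicle-treated cultures provide the reference for the growth inhibition reported for compound-exposed, repair-deficient yeast.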

[2] = NCI Yeast Anticancer Drug Screen. Data for the mec2-1 strain (AID 157); conditions: S. cerevisiae mec2-1 strain, at 50.0 µM, active compounds read high
Summary of the method: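 Yeast mec2-1 mutant treated with compound. Readout: growth inhibition vs vehicle controls.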

[3] = NCI Yeast Anticancer Drug Screen. Data for the sgs1 mgt1 strain (AID 161);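 further: 0% = growth of cultures given vehicle only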; conditions: S. cerevisiae sgs1 mgt1 strain, at 50.0 µM, active compounds read high
Summary of the method: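 Inhibition of yeast growth, normalised to vehicle-treated controls, is reported for a strain bearing genetic alterations in DNA damage repair.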

[4] = NCI Yeast Anticancer Drug Screen. Data for the cln2 rad14 strain (AID 165);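 further: 0% = growth equal to vehicle treated cultures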; conditions: S. cerevisiae cln2 rad14 strain, at 50.0 µM, active compounds read high
Summary of the method: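 cln2 rad14 yeast strain; compound exposure; growth inhibition read vs vehicle controls.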

[5] = NCI Yeast Anticancer Drug Screen. Data for the bub3 strain (AID 167); conditions: S. cerevisiae bub3 mutant strain, at 50.0 µM, active compounds read high
Summary of the method: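 Mutant yeast screening strain plus compound; vehicle-treated cultures serve as the 0% inhibition reference.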

[6] = NCI Yeast Anticancer Drug Screen. Data for the mlh1 rad18 strain (AID 175); conditions: S. cerevisiae mlh1 rad18 strain growth inhibition; at 50.0 µM; active compounds read high
Summary of the method: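 Yeast w/ defined DNA-repair lesions; compound exposure; growth vs vehicle controls → % inhibition.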

Measured: growth inhibition

CCc1ccccc1NC(=O)CCc1nc(=S)[nH][nH]1
inactive: [1] -24.8% | [2] 9.6% | [3] 2.9% | [4] 32.4% | [5] 20.1% | [6] 6.15%

COc1ccc(NC(=O)CC(=O)N2N=C(N(c3ccccc3)c3ccccc3)CC2c2ccccc2)cc1 (configuration not stated)
inactive: [1] 4.75% | [2] 2.05% | [3] 12.2% | [4] 26.3% | [5] 17.6% | [6] -29.8%

Clc1ccc(/C=C2\c3ccccc3-c3nc4ccccc4nc32)cc1
inactive: [1] -6.7% | [2] -8.05% | [3] -8.65% | [4] -13.4% | [5] -8.25% | [6] -21.9%

COc1cccc(OC)c1C
inactive: [1] 15.1% | [2] -11.1% | [3] -10.6% | [4] 14.6% | [5] -4.25% | [6] 16.6%

CC(C)(C)COc1ccc2c(c1)C1=NC2=NC2=NC(=NC3=NC(=NC4=NC(=N1)c1ccc(OCC(C)(C)C)cc14)c1ccc(OCC(C)(C)C)cc13)c1ccc(OCC(C)(C)C)cc12
inactive: [1] 12.8% | [2] 1.1% | [3] -10.1% | [4] -14.6% | [5] -5.45% | [6] 18.4%

C=CCNC(=S)N1c2ccccc2NC(=O)CC1C (configuration not stated)
inactive: [1] -45.8% | [2] -9.2% | [3] -20.4% | [4] 13.4% | [5] 13.1% | [6] -15.4%

NC(=O)C(CNCc1ccccc1)NCc1ccccc1 (configuration not stated)
inactive: [1] -1.5% | [2] 14.2% | [3] 3.1% | [4] -8.5% | [5] 3.6% | [6] -11.4%

O=C1C(OCc2ccccc2)=C(OCc2ccccc2)C(=O)c2ccccc21
inactive: [1] 14.2% | [2] 3.1% | [3] 31.6% | [4] 10.2% | [5] -30.1% | [6] 36.3%

COc1cccc(C)c1C(O)CC1CCCN1 (configuration not stated)
inactive: [1] 21.6% | [2] 3.75% | [3] 7.2% | [4] 29.8% | [5] 11.7% | [6] 6.05%

c1ccc2c(c1)[nH]c1ccncc12
inactive: [1] -0.85% | [2] 0.1% | [3] -1.6% | [4] -40% | [5] -9.7% | [6] 3.7%

O=C1CC(c2ccccc2)Oc2ccccc21 (configuration not stated)
inactive: [1] -24.5% | [2] -58.1% | [3] -16.8% | [4] 8.2% | [5] -25.2% | [6] -24.1%

CC[n+]1ccc2cc(OC)c(OC)cc2c1Cc1ccc(OC)c(OC)c1
inactive: [1] -18% | [2] -5.55% | [3] -5.85% | [4] -34% | [5] -1.2% | [6] -16.1%

CCCCc1ccc(-n2cnc3c(=O)[nH]c(N)nc32)cc1
inactive: [1] 5.15% | [2] 29% | [3] -8.3% | [4] -0.4% | [5] 30.8% | [6] 26.5%

COC(=O)CC1(C(=O)OC)OC(=O)c2ccccc2N1C (configuration not stated)
inactive: [1] 8.2% | [2] 12% | [3] 19.9% | [4] -24.6% | [5] -8.35% | [6] 12.3%

COc1cc(/C=N/NC(=O)N/N=C/c2cc(OC)c(OC)c(OC)c2)cc(OC)c1OC
inactive: [1] -37.9% | [2] -4.8% | [3] -11.1% | [4] 10.9% | [5] 0.95% | [6] 6.4%

COc1cc(C=Nc2ccccc2)ccc1OC(=O)c1ccccc1
inactive: [1] 15.8% | [2] 23.2% | [3] 17.6% | [4] 28.7% | [5] 16.9% | [6] 14.6%

CCCCCCCCCC1OCCC(C)O1 (configuration not stated)
inactive: [1] 20.2% | [2] 9.95% | [3] -0.6% | [4] -20.9% | [5] 9.5% | [6] 21.2%

O=C(NNc1ccccc1)/C(=C/c1ccc2c(c1)OCO2)NC(=O)c1ccccc1
inactive: [1] 15.8% | [2] 9.5% | [3] -29.6% | [4] -6.2% | [5] 1.35% | [6] 4.55%

COc1c(C)c2c(c(Br)c1N)COCO2
inactive: [1] 3.75% | [2] 16.9% | [3] -10.7% | [4] 8.95% | [5] -7.05% | [6] -21.6%

COC(=O)c1ccc(N(C)CCC(=O)COC(C)=O)cc1
inactive: [1] 17.9% | [2] 9.7% | [3] 12% | [4] -10.2% | [5] 7.6% | [6] 10.3%

CC(c1ccccc1)C1OCC(CCCCO)O1 (configuration not stated)
inactive: [1] -7.9% | [2] -20.2% | [3] -10.7% | [4] 0.55% | [5] -15.1% | [6] -20.1%

O=C1c2cc(Cl)ccc2NC(O)c2cccn21 (configuration not stated)
inactive: [1] 3.45% | [2] 1.8% | [3] -4.3% | [4] -20.9% | [5] -11.4% | [6] -0.55%

CC(=O)c1sc(Nc2ccc(S(=O)(=O)Nc3nc(C)cc(C)n3)cc2)nc1C
inactive: [1] 15.6% | [2] -0.75% | [3] 8.9% | [4] 31.3% | [5] -11.7% | [6] -10.1%

Clc1nc(N2CCCCC2)c2[nH]cnc2n1
inactive: [1] -35.2% | [2] -6.2% | [3] 6.75% | [4] -9.8% | [5] -1.6% | [6] -0.9%

COC(=O)C1(CCCCCBr)CCCCCCCCCCC1=O (configuration not stated)
inactive: [1] -8.6% | [2] -15.4% | [3] 24.1% | [4] 12.7% | [5] -25% | [6] -34.5%

Cc1cc2oc3ccccc3c(=O)c2c(C)c1Cl
inactive: [1] -18.1% | [2] 5.1% | [3] -9.65% | [4] -3.1% | [5] 10.4% | [6] -3.6%

CCCCCNC(=O)CCC
inactive: [1] 22.6% | [2] 1.2% | [3] 25.6% | [4] 5.6% | [5] 7.05% | [6] 40.9%

Cc1cc(C)c(/C=N/NC(=O)NN)c(C)c1
inactive: [1] -16.7% | [2] -7.15% | [3] -12.2% | [4] -2.1% | [5] 2.8% | [6] -4.6%

OC1(CSc2ccccc2)CCCCC1
inactive: [1] 11.1% | [2] 22.2% | [3] 14.5% | [4] 1% | [5] -10.7% | [6] -33%

O=CNCO
inactive: [1] 19.6% | [2] 14.2% | [3] 22.6% | [4] 18.9% | [5] 8.5% | [6] 19.1%

C[N+](C)(C)/N=C(/c1ccccc1)C1CCCCC1
inactive: [1] -20.2% | [2] -2.1% | [3] -4.35% | [4] -43.5% | [5] 0.4% | [6] 7.7%

c1cncc(CSc2ncnc3nc[nH]c23)c1
inactive: [1] 11.8% | [2] -24.4% | [3] -20.1% | [4] -21.7% | [5] -48.4% | [6] -10.5%

CCCCCCCCCCC1OC(C)C(C)O1 (configuration not stated)
inactive: [1] 0.4% | [2] -13.1% | [3] -7.3% | [4] -25.1% | [5] -5.5% | [6] 13.2%

CCCCNC(=O)Nc1nc2ccccc2s1
inactive: [1] 25.3% | [2] 2.15% | [3] 11.5% | [4] 38% | [5] -3% | [6] -1.7%

CC(=O)OC12C(C)=C(C)C(=O)N1c1ccccc1N2C(C)=O (configuration not stated)
inactive: [1] -20.8% | [2] 2.55% | [3] 6.7% | [4] 15.9% | [5] 6.15% | [6] 11.1%

CC(=O)OC1CCC2(C)C(CCC3C2C(=O)C(Br)C2(C)C(C(C)=O)CCC32)C1 (configuration not stated)
inactive: [1] -1.2% | [2] 0.5% | [3] 7.95% | [4] 16.9% | [5] 13.3% | [6] 25.4%

Cn1nc(-c2cccc(N)c2)cc1Cl
inactive: [1] -17.6% | [2] -10.4% | [3] 3.75% | [4] -39.5% | [5] -15.6% | [6] 2.95%

NNc1nc2ccccc2[nH]1
inactive: [1] 16.6% | [2] -0.1% | [3] -34.9% | [4] -14.4% | [5] 8.9% | [6] 8.85%

O=C(N/N=C\c1cccc2c([N+](=O)[O-])cccc12)Nc1ccccc1
inactive: [1] -30.6% | [2] -0.45% | [3] -21.9% | [4] 2.6% | [5] -16.6% | [6] -31.6%

O=C(NC1C(=O)NNC1c1cccc([N+](=O)[O-])c1)c1ccccc1 (configuration not stated)
inactive: [1] -37.5% | [2] -26.1% | [3] 2.85% | [4] -10.6% | [5] 11.9% | [6] 0.55%

O=C(CCCCC(=O)Nc1ccc2[nH]c3ccccc3c(=O)c2c1)Nc1ccc2[nH]c3ccccc3c(=O)c2c1
inactive: [1] 0.35% | [2] 0.25% | [3] -3.1% | [4] -2.5% | [5] -3.45% | [6] 7.75%

O=C1NC(=O)C(c2ccc(Cl)cc2)N1 (configuration not stated)
inactive: [1] 0% | [2] -10.8% | [3] -6.3% | [4] -5.3% | [5] -3.75% | [6] -15.2%
